Counter-ions that a name gives are not always drawn. ± gives the standard deviation of the averaged measurements.

For this test, the system named is Serratia marcescens K904 PosmB-luxCDABE reporter (pMQ747). Briefly: PosmB-lux reporter fold induction (RLU/OD600 relative to no-compound control), highest over Biolog concentrations; higher = stronger reporter activation. Particulars: ΔrcsB mutant CMS5177; 4 h. The protocol:
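Serratia marcescens K904 (wild type) or its isogenic ΔrcsB mutant, carrying the Rcs-dependent PosmB-luxCDABE reporter plasmid pMQ747, was grown in LB at OD600 0.1 in Biolog Phenotype MicroArray plates PM11-20 for 4 h at 30-32°C. Each compound is present at 3-4 proprietary concentrations (not stated); per the Fig. S1 legend the value given is the highest fold over those wells. Three independent trials.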
With `[Cl-].[Li+]` [lithium chloride] (Biolog plate: PM17, well positions: F1-4), the “PosmB-lux reporter fold induction” value was determined as 2.92 ± 1.
For the compound `CCCCCCCCCCCC[N+](C)(C)CCCS(=O)(=O)[O-]` [lauryl sulfobetaine] (Biolog plate: PM19, well positions: G1-4), the “PosmB-lux reporter fold induction” value came out at 1.4 ± 0.45.
In the case of `NC[C@@H]1O[C@H](O[C@H]2[C@@H](O)[C@H](O[C@@H]3[C@@H](O)[C@H](N)C[C@H](N)[C@H]3O[C@H]3O[C@H](CO)[C@@H](O)[C@H](O)[C@H]3N)O[C@@H]2CO)[C@H](N)[C@@H](O)[C@@H]1O` [Paromomycin] (Biolog plate: PM12, well positions: C1-4), the “PosmB-lux reporter fold induction” value came out at 1.42 ± 0.79.
For the compound `NC(CO)C(=O)NO` (racemic) [D,L-Serine hydroxamate] (Biolog plate: PM12, well positions: C9-12), the “PosmB-lux reporter fold induction” value was 1.74 ± 1.6.
In the case of `Cc1onc(-c2ccccc2)c1C(=O)N[C@@H]1C(=O)N2[C@@H]1SC(C)(C)[C@@H]2C(=O)O` [Oxacillin] (Biolog plate: PM12, well positions: B1-4) it was 1.31 ± 0.52; in that of `O=C(OC[C@H]1O[C@@H](OC(=O)c2cc(O)c(O)c(OC(=O)c3cc(O)c(O)c(O)c3)c2)[C@H](OC(=O)c2cc(O)c(O)c(OC(=O)c3cc(O)c(O)c(O)c3)c2)[C@@H](OC(=O)c2cc(O)c(O)c(OC(=O)c3cc(O)c(O)c(O)c3)c2)[C@@H]1OC(=O)c1cc(O)c(O)c(OC(=O)c2cc(O)c(O)c(O)c2)c1)c1cc(O)c(O)c(OC(=O)c2cc(O)c(O)c(O)c2)c1` [tannic acid] (Biolog plate: PM17, well positions: F9-12), 0.888 ± 0.24; in that of `O=c1[nH]c(=O)n([C@H]2C[C@H](O)[C@@H](CO)O2)cc1C(F)(F)F` [trifluorothymidine] (Biolog plate: PM18, well positions: B1-4), 1.09 ± 0.28.
In the case of `NC[C@H]1O[C@H](O[C@H]2[C@H](O)[C@@H](O[C@H]3O[C@H](CO)[C@@H](O)[C@H](N)[C@H]3O)[C@H](N)C[C@@H]2N)[C@H](N)C[C@@H]1O` [Tobramycin] (Biolog plate: PM12, well positions: F1-4) it was 1.52 ± 0.67.
In the case of `NCC[C@H](O)C(=O)N[C@@H]1C[C@H](N)[C@@H](O[C@H]2O[C@H](CN)[C@@H](O)[C@H](O)[C@H]2O)[C@H](O)[C@H]1O[C@H]1O[C@H](CO)[C@@H](O)[C@H](N)[C@H]1O` [Amikacin] (Biolog plate: PM11, well positions: A2-4) it was 1 ± 0.088; in that of `NCC(=O)O` [Glycine] (Biolog plate: PM13, well positions: F5-8), 1.39 ± 0.27.
For `OCC(O)CS` (stereo not given) [thioglycerol] (Biolog plate: PM19, well positions: H5-8), the “PosmB-lux reporter fold induction” value was 1.08 ± 0.56.
In the case of `O=C(O)CN(CCOCCOCCN(CC(=O)O)CC(=O)O)CC(=O)O` (Biolog plate: PM14, well positions: H1-4) it was 1.53 ± 0.51; in that of `CCCCCCCC[N+](C)(CCCCCCCC)CCCCCCCC` [methyltrioctyl-ammonium chloride] (Biolog plate: PM19, well positions: B1-4), 2.23 ± 1.5; in that of `OB(O)O` [Boric acid] (Biolog plate: PM14, well positions: C1-4), 23.8 ± 12.
The same measure for `CCn1cc(C(=O)O)c(=O)c2cnc(N3CCNCC3)nc21` [pipemidic acid] (Biolog plate: PM18, well positions: B5-8): 1.91 ± 0.5.
As for `O=P(O)(O)OP(=O)(O)O` [sodium pyrophosphate decahydrate] (Biolog plate: PM18, well positions: A5-8), the “PosmB-lux reporter fold induction” value worked out at 0.615 ± 0.16.
In the case of `C/C=C/C=C/C(=O)O` [sorbic acid] (Biolog plate: PM16, well positions: H9-12) it was 4.84 ± 2.9.
The same measure for `NC[C@@H]1O[C@H](O[C@H]2[C@@H](O)[C@H](O[C@@H]3[C@@H](O)[C@H](N)C[C@H](N)[C@H]3O[C@H]3O[C@H](CN)[C@@H](O)[C@H](O)[C@H]3N)O[C@@H]2CO)[C@H](N)[C@@H](O)[C@@H]1O` [Neomycin] (Biolog plate: PM11, well positions: F9-12): 1.31 ± 0.23; for `Cc1onc(-c2ccccc2Cl)c1C(=O)N[C@@H]1C(=O)N2[C@@H]1SC(C)(C)[C@@H]2C(=O)O` [Cloxacillin] (Biolog plate: PM11, well positions: B5-8): 1.06 ± 0.1; for `On1ccccc1=S` [1-Hydroxy-pyridine-2-thione] (Biolog plate: PM14, well positions: C5-8): 1.1 ± 0.053.
Regarding `CCn1cc(C(=O)O)c(=O)c2cc(F)c(N3CCNCC3)nc21` [Enoxacin] (Biolog plate: PM11, well positions: E5-8), the “PosmB-lux reporter fold induction” value came out at 1.45 ± 0.3.
For the compound `Cc1cc(O)cc(C)c1Cl` [chloroxylenol] (Biolog plate: PM16, well positions: H5-8), the “PosmB-lux reporter fold induction” value turned out to be 1.72 ± 0.43.
As for `Nc1ccc2cc3ccc(N)cc3nc2c1` [proflavine] (Biolog plate: PM20, well positions: D1-4), the “PosmB-lux reporter fold induction” value turned out to be 1.91 ± 0.49.
In the case of `Cc1ccc2c(Cl)cc(Cl)c(O)c2n1` [5,7-Dichloro-8-hydroxy-quinaldine] (Biolog plate: PM15, well positions: B9-12) it was 1.27 ± 0.13; in that of `[Na+].[O]=[V](=[O])[O-]` [Sodium metavanadate] (Biolog plate: PM14, well positions: F9-12), 1.84 ± 1.
Take `CC1(C)S[C@@H]2[C@H](NC(=O)[C@H](N)c3ccc(O)cc3)C(=O)N2[C@H]1C(=O)O` [Amoxicillin] (Biolog plate: PM11, well positions: B1-4): the “PosmB-lux reporter fold induction” value was 0.968 ± 0.11.
Regarding `CS(=O)(=O)c1ccc([C@@H](O)[C@@H](CO)NC(=O)C(Cl)Cl)cc1` [thiamphenicol] (Biolog plate: PM18, well positions: A9-12), the “PosmB-lux reporter fold induction” value is 0.916 ± 0.32.
On to `CN[C@@H]1[C@@H](O[C@H]2O[C@H](CO)[C@@H](N)[C@H](O)[C@H]2O)OC2C[C@@H](N)[C@@H](O[C@H]3[C@H](O)[C@@H](O)[C@H](N)C[C@@H]3N)OC2[C@@H]1O` (stereo not given in full) [apramycin] (Biolog plate: PM20, well positions: A5-8), for which the “PosmB-lux reporter fold induction” value is 1.48 ± 0.21.
In the case of `NC(CO)C(=O)NNCc1ccc(O)c(O)c1O` (stereo not given) [Benserazide] (Biolog plate: PM20, well positions: A9-12) it was 0.916 ± 0.14; in that of `CN(C)c1ccc(C(=C2C=CC(=[N+](C)C)C=C2)c2ccc(N(C)C)cc2)cc1` [crystal violet] (Biolog plate: PM20, well positions: E1-4), 1.24 ± 0.17.
With `N=C(N)N` [Guanidine hydrochloride] (Biolog plate: PM15, well positions: A5-8), the “PosmB-lux reporter fold induction” value was found to be 2.09 ± 0.16.
Consider `O=C(O)CN(CCN(CC(=O)O)CC(=O)O)CC(=O)O` (Biolog plate: PM15, well positions: B5-8), for which the “PosmB-lux reporter fold induction” value is 1.22 ± 0.17.
With `[Cl][Cu][Cl]` [Cupric chloride] (Biolog plate: PM13, well positions: H1-4), the “PosmB-lux reporter fold induction” value came to 1.06 ± 0.1.
Take `O=C(O)c1cn(C2CC2)c2cc(N3CCNCC3)c(F)cc2c1=O` [ciprofloxacin] (Biolog plate: PM20, well positions: D5-8): the “PosmB-lux reporter fold induction” value was found to be 1.49 ± 0.33.
In the case of `N.N.N.N.N.N.[Cl-].[Cl-].[Cl-].[Co+3]` [hexammine cobalt (III) chloride] (Biolog plate: PM19, well positions: H1-4) it was 1.35 ± 0.2.
For `CC1(C)S[C@@H]2[C@H](NC(=O)COc3ccccc3)C(=O)N2[C@H]1C(=O)O.CN(C)[C@@H]1C(O)=C(C(=O)NCN2CCN(CCO)CC2)C(=O)[C@@]2(O)C(O)=C3C(=O)c4c(O)cccc4[C@@](C)(O)[C@H]3C[C@@H]12` [Penimepicycline] (Biolog plate: PM12, well positions: B5-8), the “PosmB-lux reporter fold induction” value came out at 1.27 ± 0.3.
In the case of `CN(C)[C@@H]1C(O)=C(C(N)=O)C(=O)[C@@]2(O)C(O)=C3C(=O)c4c(O)ccc(Cl)c4[C@@](C)(O)[C@H]3C[C@@H]12` [Chlortetracycline] (Biolog plate: PM11, well positions: A5-8) it was 1.3 ± 0.26.
In the case of `CCn1cc(C(=O)O)c(=O)c2ccc(C)nc21` [Nalidixic Acid] (Biolog plate: PM11, well positions: E9-12) it was 8.63 ± 3.1.
In the case of `Nc1ccn(C2OC(CO)C(O)C2O)c(=O)n1` [Cytosine-1-beta-D-arabino-furanoside] (Biolog plate: PM13, well positions: E1-4) it was 1.91 ± 0.42; in that of `Cc1cc(NS(=O)(=O)c2ccc(N)cc2)no1` [Sulfa-methoxazole] (Biolog plate: PM12, well positions: G5-8), 1.9 ± 1.2.

For the origin of these results see the supplement of paper PMC9942566.
